Hits are enriched below; roughly 11% of the tested compounds scored in any of these assays.
Sm TGR block – qHTS Assay for the Inhibitors of Schistosoma Mansoni Peroxiredoxins | hit rate 3% among 360,000 | Potency, µM (highest dose often 114 µM), for the others: at the highest dose activity change, negative = inhibition, usual class: inhibitors | purified TGR, DTNB reduction, TNB absorbance 405 nm; also: % is scaled to controls: 0 for no effect and ±100 for the full control effect; nearly all actives have a fitted effect of over 60% in size
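First, TGR (20 nM dispensed) and NADPH were mixed with compound. Second, a 15 min room-temperature incubation followed. Third, further NADPH and then DTNB were added to start the reaction. Finally, TNB absorbance was monitored kinetically.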
AMA1-RON2 inh – qHTS for Inhibitors of AMA1-RON; Towards Development of Antimalarial Drug Lead: Primary Screen; AlphaScreen AMA1-biotinylated RON2 peptide binding; Plasmodium falciparum AMA1 (3D7) - RON2 peptide interaction; hit rate 0.2% among 360,000; Potency, µM (titrated, usually from 58.2 µM), without a hit: at the highest dose activity change, negative = inhibition, most hits filed as inhibitors;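 also: 0% = vehicle wells and -100% = peptide control; nearly all actives have a fitted effect of over 45% in size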
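AMA1 (3D7) with his tag at 25 nM final met compounds first, then biotinylated RON2 peptide at 25 nM; detection used donor plus acceptor beads, 10 µg/mL apiece, read by AlphaScreen after 30 min at room temperature.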
Pf growth 48h – Primary qHTS for delayed death inhibitors of the malarial parasite plastid, 48 hour incubation. P. falciparum luciferase growth in erythrocytes, 48 h. Potency, µM (series often up to 28.7 µM), without a hit: at the top dose activity change, negative = inhibition, actives largely listed as inhibitors. hit rate 5.9% among 310,000. AID 504832, 2011; also: % is scaled to controls: 0 for no effect and ±100 for the full control effect
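Read-out is firefly luciferase luminescence from an integrated reporter in P. falciparum, so falling signal marks reduced parasite growth. Infected erythrocytes were at 2% hematocrit and 0.1% parasitemia (final) in Albumax-supplemented RPMI 1640.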
NS1 function inh – qHTS Assay for Inhibitors of Influenza NS1 Protein Function; Potency, µM (titrated, usually from 46.1 µM), for inactives: top-dose activity, positive = more growth; hit rate 0.4% among 270,000; calls by dose curve; also: actives are rising curves; nearly all actives have a fitted effect of over 50% in size
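OD600 was taken as the measure of yeast growth restored by compound in an NS1-expressing S. cerevisiae strain. Cells had been washed out of glucose medium and diluted 1:100 into galactose -URA medium, pH 6.0.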
Pf growth 96h – Primary qHTS for delayed death inhibitors of the malarial parasite plastid, 96 hour incubation; Potency, µM (highest dose often 28.7 µM), for inactives: at the highest dose activity change, negative = inhibition, hits mostly inhibitors; P. falciparum luciferase reporter growth, 96 h; hit rate 6.9% among 320,000; also: % is scaled to controls: 0 for no effect and ±100 for the full control effect
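Infected RBCs, 2% Hct / 0.05% parasitemia final; luciferase-reporter P. falciparum; cpd 96 h, 37 C, 5% CO2; luciferase detection reagent; luminescence.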
Starred values were filed as active, the others as inactive; [ ] = dose if it differs, or a comment. Unless noted, calls follow the shape of the dose curve; as a rule, active = well fitted curve in the direction sought with a large enough effect; inconclusive = small, poorly fitted or top-dose-only effect, or another doubt; inactive = no such curve, though single readings can be large; an effect the other way counts as inactive or inconclusive. Potency is read from the fitted curve at half-maximal effect.

For CCc1ccccc1NC(=O)c1onc(C)c1Cl the results were Sm TGR block 7.0%, AMA1-RON2 inh 3.0%, NS1 function inh -49.2% and Pf growth 96h -8.5%.
`CCN(C(=O)c1ccc(C(C)(C)C)cc1)c1nnc(Cn2nnc3ccccc32)s1` gave Sm TGR block 7.1%, AMA1-RON2 inh -12.4%, Pf growth 48h 10.4µM*, NS1 function inh -4.9% and Pf growth 96h 119.9%.
Screening O=C(CN1C(=O)NC(Cc2c[nH]c3ccccc23)C1=O)NC1CCCCC1 (stereo not given) returned Sm TGR block 4.1%, AMA1-RON2 inh -8.0%, Pf growth 48h -16.1% and Pf growth 96h 0.3%.
O=C(C[C@H]1C(=O)N(CCc2ccccc2)C[C@@H]1Cc1ccccc1)Nc1ccc(Br)cc1 was read as AMA1-RON2 inh -4.1%.
Screening CCc1c(C(=O)Nc2ccncc2)csc1C returned Sm TGR block -22.5%, AMA1-RON2 inh 3.4%, Pf growth 48h 8.28µM*, NS1 function inh -34.7% and Pf growth 96h inconclusive.
Screening COC(=O)CSc1[nH]c2ccccc2c1[N+](=O)[O-] returned Sm TGR block 50.1µM*, AMA1-RON2 inh 14.1%, Pf growth 48h -2.8%, NS1 function inh -34.0% and Pf growth 96h 33.7%.
C=C1c2ccccc2O[C@H](C(=O)OCC)[C@H]1OC was read as AMA1-RON2 inh -3.1%.
For Cc1ccccc1Cn1c2ccccc2c2cn[nH]c(=O)c21 the results were Sm TGR block 1.1%, AMA1-RON2 inh -3.3%, Pf growth 48h inconclusive, NS1 function inh 13.8% and Pf growth 96h 10.4µM*.
Screening Cc1ccc(NC(=O)C2CC(=O)NC(Nc3cccc(C)c3)=N2)cc1 (stereo not given) returned Sm TGR block 1.4%, AMA1-RON2 inh 0.9%, Pf growth 48h 15.7%, NS1 function inh 2.5% and Pf growth 96h 2.08µM*.
Screening Cc1ccc(S(=O)(=O)NCc2ccncc2)c(C)c1C returned Sm TGR block inconclusive, AMA1-RON2 inh 3.9%, Pf growth 48h -17.4%, NS1 function inh 5.0% and Pf growth 96h 11.7µM*.
For CCOc1ccc(OCC)c(NC(=O)CN2CCN(c3cc(C)ccc3C)CC2)c1 the results were Sm TGR block 4.7%, AMA1-RON2 inh inconclusive, Pf growth 48h inconclusive, NS1 function inh -75.7% and Pf growth 96h inconclusive.
COc1ccc(Cl)cc1NC(=O)N(C)CCc1c(C)nn(C)c1C was read as Sm TGR block -5.9%.
Screening COc1ccc(CC(=O)NC(c2ccccc2)c2ccc(C)cc2)c(OC)c1 (stereo not given) returned Sm TGR block -1.6%, AMA1-RON2 inh -7.9%, Pf growth 48h 10.4µM*, NS1 function inh -2.9% and Pf growth 96h inconclusive.
`CCCCOC(=O)Nc1cc(C(=O)OC)ccc1C(=O)OC` gave Sm TGR block 4.1%, AMA1-RON2 inh 40.5%, Pf growth 48h 10.4µM*, NS1 function inh -13.0% and Pf growth 96h inconclusive.
O=C1NC(c2ccc(Cl)cc2)Nc2ccccc21 (stereo not given) was read as Sm TGR block 35.9%, AMA1-RON2 inh 3.6%, Pf growth 48h -17.4%, NS1 function inh -6.7% and Pf growth 96h 0.0%.
COc1ccc(C(=O)Nc2cc(C)on2)cc1[N+](=O)[O-] was read as Sm TGR block -20.2%, AMA1-RON2 inh 5.5%, Pf growth 48h -6.0% and Pf growth 96h 19.2%.
`O=C(Cc1ccccc1F)Nc1ccc(S(=O)(=O)N2CCCCC2)cc1` gave Sm TGR block 0.8%, AMA1-RON2 inh 7.6%, Pf growth 48h -13.3%, NS1 function inh 0.3% and Pf growth 96h inconclusive.
Screening C/C(=N\NC(=O)c1cccnc1)c1ccccc1 returned Sm TGR block 5.5%, AMA1-RON2 inh 12.2%, Pf growth 48h 47.1%, NS1 function inh 4.9% and Pf growth 96h inconclusive.
For CCCNC(=O)C1CC(=O)N(c2ccc(OCc3ccc(F)cc3)cc2)C1 (stereo not given) the results were Sm TGR block -10.4%, AMA1-RON2 inh -1.9%, Pf growth 48h 243.1%, NS1 function inh -2.9% and Pf growth 96h inconclusive.
For CC(C)NC(=O)c1cnc2sc(N3CCCCCC3)nn2c1=O the results were Sm TGR block -0.3%.
